Measured values as given in PubChem BioAssay AID1159580 (chemical genetic matrix, 2015).
The campaign covered roughly 5,500 compounds. About 2,000 (36%) were called active. Roughly 18% stayed inconclusive and do not appear here. Cut-off read from the data, not from the text of the source: active = normalized growth mostly below about 0.91 (no sharp cut-off); inconclusive = no clear call, values can overlap the other calls; inactive = mostly above about 0.92. The list shows a part of the results.

Experiment: chemical genetic growth profiling, strain panel (AID 1159580);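 note: tested at 20 µM; growth read once vehicle control cultures reached saturation at 30 °C; 1 = growth at the plate median or of vehicle wells; lower values mean less growth of the strain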
Details: S. cerevisiae deletion strains, growth OD
[1] = locus YDL101C, strain DUN1, hits give low values
[2] = locus YHR030C, strain SLT2, hits give low values
[3] = locus YAL013W, strain DEP1, hits give low values
[4] = locus YBR229C, strain ROT2, hits give low values
[5] = locus YDR150W, strain NUM1, hits give low values
[6] = locus YEL061C, strain CIN8, hits give low values
[7] = locus YGR078C, strain PAC10, hits give low values
[8] = locus YHR087W, strain rtc3, hits give low values
[9] = locus YJR043C, strain POL32, hits give low values
[10] = locus YJR075W, strain HOC1, hits give low values
[11] = locus YLR039C, strain RIC1, hits give low values
[12] = locus YLR058C, strain SHM2 (second series), hits give low values
[13] = locus YLR085C, strain ARP6, hits give low values
[14] = locus YLR262C, strain YPT6, hits give low values
[15] = locus YML094W, strain GIM5, hits give low values
[16] = locus YMR219W, strain ESC1, hits give low values
[17] = locus YMR263W, strain SAP30, hits give low values
[18] = locus YMR307W, strain GAS1, hits give low values
[19] = locus YNL153C, strain GIM3, hits give low values
[20] = locus YNL298W, strain CLA4 (second series), hits give low values
[21] = locus YNL322C, strain KRE1, hits give low values
[22] = locus YNR030W, strain Alg12, hits give low values
[23] = locus YOL006C, strain TOP1, hits give low values
[24] = locus YPL055C, strain LGE1, hits give low values
[25] = locus YPL241C, strain CIN2, hits give low values
[26] = locus YPR135W, strain CTF4, hits give low values

Measured: normalized growth

O=[N+]([O-])c1cc(C(F)(F)F)ccc1Sc1n[nH]c(-c2cc(Cl)cc(Cl)c2)n1
active: locus YDL214C, strain PRR2, hits give low values 0.537 | locus YDR477W, strain SNF1, hits give low values 0.578 | locus YER123W, strain YCK3, hits give low values 0.329 | locus YER133W, strain GLC7, hits give low values 0.716 | locus YFR019W, strain FAB1, hits give low values 0.207 | locus YGR040W, strain KSS1, hits give low values 0.678 | locus YGR052W, strain FMP48, hits give low values 0.541 | locus YGR092W, strain DBF2, hits give low values 0.129 | [2] 0.147 | locus YHR079C, strain IRE1, hits give low values 0.131 | locus YHR082C, strain KSP1, hits give low values 0.231 | locus YHR205W, strain SCH9, hits give low values 0.472 | locus YJL095W, strain BCK1, hits give low values 0.228 | locus YJL157C, strain FAR1, hits give low values 0.15 | locus YJR066W, strain TOR1 (second series), hits give low values 0.203 | locus YJR066W, strain TOR1, hits give low values 0.16 | locus YKL048C, strain ELM1, hits give low values 0.298 | locus YKL067W, strain YNK1, hits give low values 0.426 | locus YKL101W, strain HSL1, hits give low values 0.201 | locus YKL203C, strain TOR2, hits give low values 0.601 | locus YLR113W, strain HOG1, hits give low values 0.223 | locus YLR133W, strain CKI1, hits give low values 0.164 | locus YLR403W, strain SFP1, hits give low values 0.602 | locus YML070W, strain DAK1, hits give low values 0.293 | locus YMR205C, strain PFK2 (second series), hits give low values 0.399 | locus YNL020C, strain ARK1, hits give low values 0.133 | locus YNL183C, strain NPR1, hits give low values 0.497 | locus YNL307C, strain MCK1 (second series), hits give low values 0.14 | locus YOL136C, strain PFK27, hits give low values 0.194 | locus YOR061W, strain CKA2, hits give low values 0.164 | locus YOR119C, strain RIO1, hits give low values 0.673 | locus YOR231W, strain MKK1, hits give low values 0.155 | locus YPL031C, strain PHO85, hits give low values 0.32 | locus YPL153C, strain RAD53, hits give low values 0.26 | locus YPL204W, strain HRR25, hits give low values 0.255 | locus YPL256C, strain CLN2, hits give low values 0.166
inactive: locus YAR019C, strain CDC15, hits give low values 0.925 | locus YBL105C, strain PKC1, hits give low values 0.954 | locus YBR135W, strain CKS1, hits give low values 0.951 | locus YBR136W, strain MEC1, hits give low values 0.936 | locus YBR160W, strain CDC28, hits give low values 0.935 | locus YDL017W, strain CDC7, hits give low values 0.95 | locus YDL028C, strain MPS1, hits give low values 0.917 | [1] 0.987 | locus YDL108W, strain KIN28, hits give low values 0.94 | locus YDL132W, strain cdc53, hits give low values 0.937 | locus YDR052C, strain DBF4, hits give low values 0.944 | locus YDR054C, strain cdc34, hits give low values 0.896 | locus YDR226W, strain ADK1, hits give low values 0.943 | locus YFL009W, strain cdc4, hits give low values 0.909 | locus YFL029C, strain CAK1, hits give low values 0.929 | locus YFR003C, strain YPI1, hits give low values 0.954 | locus YFR028C, strain CDC14, hits give low values 0.933 | locus YIL147C, strain SLN1, hits give low values 0.929 | locus YJL128C, strain PBS2, hits give low values 0.811 | locus YJR016C, strain ILV3, hits give low values 0.939 | locus YKL193C, strain SDS22, hits give low values 0.94 | locus YMR001C, strain CDC5, hits give low values 0.925 | locus YMR277W, strain FCP1, hits give low values 0.926 | locus YNL006W, strain LST8, hits give low values 0.931 | locus YNL161W, strain CBK1, hits give low values 0.949 | locus YNL207W, strain RIO2, hits give low values 0.948 | locus YNL222W, strain SSU72, hits give low values 0.935 | locus YOL078W, strain AVO1, hits give low values 0.943 | locus YOR329C, strain SCD5, hits give low values 0.939 | locus YPL209C, strain IPL1, hits give low values 0.948 | locus YPR025C, strain CCL1, hits give low values 0.952 | locus YPR106W, strain ISR1, hits give low values 0.944 | locus YPR111W, strain DBF20, hits give low values 0.908 | strain NNK1, hits give low values 0.917 | strain TSCII, hits give low values 0.919

Nc1nc(Sc2cc(-n3cccc3)c(Cl)cc2[N+](=O)[O-])n[nH]1
inactive: [3] 0.992 | [4] 1 | [1] 0.998 | [5] 0.997 | [6] 0.994 | [7] 0.995 | locus YGR229C, strain SMI1, hits give low values 1 | [2] 0.972 | [8] 0.992 | [9] 0.996 | [10] 1.01 | [11] 0.973 | [12] 1 | [13] 0.972 | [14] 1 | [15] 0.983 | [16] 1 | [17] 1.01 | [18] 0.985 | [19] 0.995 | [20] 0.972 | [21] 1 | [22] 0.995 | [23] 1.02 | [24] 0.989 | [25] 0.936 | [26] 0.933

Nc1nc(Sc2ccc(C(F)(F)F)cc2[N+](=O)[O-])n[nH]1
inactive: [3] 0.988 | [4] 0.998 | [1] 1.02 | [5] 0.901 | [6] 1.02 | [7] 1.01 | [2] 1.03 | [8] 0.988 | [9] 1.01 | [10] 1.01 | locus YKL190W, strain CNB1, hits give low values 1 | [11] 1.07 | [12] 1.01 | [13] 1.16 | [14] 1.03 | [15] 0.995 | [16] 1 | [17] 1.01 | [18] 1.24 | [19] 1.01 | [20] 1.01 | [21] 1 | [22] 0.999 | [23] 1.06 | [24] 0.872 | [25] 1.08 | [26] 0.892
